# Hedgehog inh – Sonic Hedgehog pathway inhibition. inhibition, % (concentration not given with the values). Shh-LIGHT2 Gli-luciferase reporter, 30 h. AID 2313. actives 2.1% (n = 22,000);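 active = mean inhibition across valid replicates above about 65%, limit read from the data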;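 note: pathway switched on by Shh-conditioned medium diluted 1 in 25 in low serum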
# MITF inhib – blocks MITF activity; TRPM1 promoter luciferase, luminescence, 24 h; inhibition, % (concentration not given with the values); actives 0.28% (n = 37,000); AID 2240; in the data active = inhibition above about 85%;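 note: human melanocyte line stably carrying TRPM1 promoter luciferase reporter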
# BJeLR viability – compounds reducing viability of BJeLR cells. actives 0.64% (n = 30,000). viability loss activity score, % (no concentration beside the values). BJeLR fibroblasts viability, CellTiterGlo ATP luminescence, 48 h; HRASV12, hTERT and SV40 LT/ST transformed; in the data active = viability loss activity score above about 50%;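 note: higher score means fewer live cells and less ATP luminescence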
# A number is an active result; . = inactive; / = no result given. Only a selection was taken, and hits are over-represented in it overall.
SMILES,Hedgehog inh,MITF inhib,BJeLR viability
Cc1ccc(S(=O)(=O)N(C)C[C@H]2Oc3c(NC(=O)Nc4ccc5c(c4)OCO5)cccc3C(=O)N([C@H](C)CO)C[C@H]2C)cc1,.,.,.
Cc1cc2c(cc1S(=O)(=O)N(C)Cc1ccccc1)OCCN2C,/,/,.
C[C@H](CO)N1C[C@H](C)[C@H](CN(C)S(=O)(=O)c2ccc(Cl)cc2)Oc2c(NC(=O)C3CC3)cccc2C1=O,98,.,.
O=C(Nc1ccc(-c2nc3ccccc3[nH]2)cc1)c1ccc(-c2ccccc2)cc1,/,/,.
O=C(Nc1cc(C(=O)Nc2ccccc2O)cc(C(=O)Nc2ccccc2O)c1)c1ccccc1,/,/,.
Cc1cc(C(=O)Nc2cccc3c2O[C@@H](CN(C)S(=O)(=O)c2ccc(Cl)cc2)[C@@H](C)CN([C@H](C)CO)C3=O)n(C)n1,78,.,.
C[C@H](CO)N1C[C@H](C)[C@H](CN(C)S(=O)(=O)c2ccc(F)cc2)Oc2c(NC(=O)Nc3ccc4c(c3)OCO4)cccc2C1=O,92,.,.
Cc1noc(C)c1S(=O)(=O)N(C)C[C@@H]1Oc2ccc(NC(=O)C3CC3)cc2CC(=O)N([C@H](C)CO)C[C@@H]1C,70,.,/
CC(C)=CCNc1ncnc2nc[nH]c12,/,/,.
Cc1ccc(Cn2c(/N=C/c3ccc(N(C)C)cc3)nc3ccccc32)cc1,/,/,.
C[C@H]1CN([C@@H](C)CO)C(=O)c2cccc(NC(=O)C3CCOCC3)c2O[C@H]1CN(C)S(=O)(=O)c1ccc(Cl)cc1,84,.,.
O=C(NCCn1ccc2ccccc21)c1cc(C(F)(F)F)cc(C(F)(F)F)c1,/,/,.
O=C1c2ccccc2-c2c(-c3ccccc3)nc3ccccc3c21,/,/,.
c1ccc2[nH]c(-c3nc4ccccc4s3)nc2c1,.,86,101
Cc1ccc(S(=O)(=O)N(C)C[C@@H]2Oc3c(NC(=O)Nc4ccc5c(c4)OCO5)cccc3C(=O)N([C@H](C)CO)C[C@@H]2C)cc1,115,.,.
C[C@H](CO)N1C[C@H](C)[C@H](CN(C)S(=O)(=O)c2cn(C)cn2)Oc2ccc(NC(=O)NC3CCCCC3)cc2CC1=O,77,.,/
C[C@H]1CN([C@@H](C)CO)C(=O)c2cccc(NC(=O)C3CC3)c2O[C@@H]1CN(C)S(=O)(=O)c1ccc(Cl)cc1,.,.,.
CCC(C)[C@@H](C(=O)NCc1ccccc1C)N1Cc2ccccc2C1=O (some centres not stated),/,/,.
COc1ccc(NC(=O)Nc2ccc3c(c2)C(=O)N([C@H](C)CO)C[C@H](C)[C@@H](CN(C)Cc2ccc4c(c2)OCO4)OCCCC[C@@H](C)O3)cc1,.,.,/
COc1ccc(C(OC(=O)c2ccccc2)c2nccc3ccccc23)cc1 (configuration not stated),/,.,.
C[C@@H]1CCCCO[C@@H](CN(C)Cc2ccc3c(c2)OCO3)[C@@H](C)CN([C@H](C)CO)C(=O)c2cc(NS(=O)(=O)c3cccs3)ccc2O1,74,.,/
COc1ccc(C(=O)c2oc3ccccc3c2NC(=O)C(C)(C)C)cc1,/,/,.
COc1ccc(CN(C)C[C@@H]2OCCCC[C@@H](C)Oc3ccc(NS(=O)(=O)c4cccs4)cc3C(=O)N([C@H](C)CO)C[C@@H]2C)cc1,/,.,/
CC(C)N1CCN(c2ccc(OC[C@H]3CO[C@](Cn4cncn4)(c4ccc(Cl)cc4Cl)O3)cc2)CC1,.,.,.
C[C@@H]1CN([C@@H](C)CO)C(=O)c2cc(NC(=O)C3CC3)ccc2O[C@H]1CN(C)S(=O)(=O)c1ccc(Cl)cc1,67,.,.
SMILES,Hedgehog inh,MITF inhib,BJeLR viability
COc1ccc(NC(=O)Nc2ccc3c(c2)C(=O)N([C@H](C)CO)C[C@H](C)[C@H](CN(C)Cc2ccc4c(c2)OCO4)OCCCC[C@@H](C)O3)cc1,72,.,/
C=CCNC1=C2C[C@@H](C)C[C@H](OC)[C@H](O)[C@@H](C)/C=C(\C)[C@H](OC(N)=O)[C@@H](OC)C=C/C=C(/C)C(=O)NC(=CC1=O)C2=O,108,.,69
O=C(Nc1ccc(OCC(O)Cn2c3ccccc3c3ccccc32)cc1)c1ccccc1 (configuration not stated),/,/,.
C=CCc1c(C)c(C#N)c2nc3ccccc3n2c1NCCc1ccc(OC)c(OC)c1,/,/,.
Cc1ccc(-c2cn3cccnc3n2)cc1NC(=O)CC(C)(C)C,/,/,.
c1ccc2[nH]c(-c3cscn3)nc2c1,.,.,59
O=C(Nc1c(-c2cccs2)nc2ccccn12)c1cccc(C(F)(F)F)c1,/,/,.
CCc1ccc(NC(=O)c2cnc3sccn3c2=O)cc1,/,/,.
C[C@H]1CN([C@@H](C)CO)C(=O)c2cccc(NC(=O)Nc3ccc4c(c3)OCO4)c2O[C@H]1CN(C)S(=O)(=O)c1ccc(F)cc1,101,.,.
COc1c(O)c2c(=O)cc(OC)c3c4c(OC)cc(=O)c5c(O)c(OC)c(C[C@@H](C)OC(=O)c6ccccc6)c(c(c1C[C@@H](C)OC(=O)Oc1ccc(O)cc1)c23)c54,72,.,.
CCc1ccc(NC(=S)N(CCCN2CCCCC2)Cc2cccs2)cc1,/,/,.
c1cc(-c2nc3ccccc3s2)nc(-c2nc3ccccc3s2)c1,.,.,.
O=C(NC1CCCC1)c1cc(=O)[nH]c2ccc(S(=O)(=O)N3CCCC3)cc12,/,/,.
C[C@@H]1CN([C@@H](C)CO)C(=O)c2cccc(NC(=O)C3CCOCC3)c2O[C@H]1CN(C)S(=O)(=O)c1ccc(Cl)cc1,.,.,.
C[C@@H]1CN([C@@H](C)CO)C(=O)c2cccc(NC(=O)Nc3ccc4c(c3)OCO4)c2O[C@H]1CN(C)S(=O)(=O)c1ccc(F)cc1,.,.,.
CCC1=Nc2cc(C(=O)N3CCc4ccccc4C3)ccc2Sc2ccccc21,/,/,.
Cc1ccc(S(=O)(=O)Nc2ccc3c(c2)C(=O)N([C@H](C)CO)C[C@H](C)[C@@H](CN(C)Cc2ccccc2)OCCCC[C@@H](C)O3)cc1,68,.,/
COc1cc(C[C@@]2(O)C(=O)OC[C@@H]2Cc2ccc(OC)c(OC)c2)ccc1O,.,.,.
COc1cc(CC2COC(=O)C2(O)Cc2ccc(O)c(OC)c2)ccc1O (configuration not stated),.,91,.
CC(=O)N1CCN(c2ccc(OCC3CO[C@](Cn4ccnc4)(c4ccc(Cl)cc4Cl)O3)cc2)CC1 (some centres not stated),107,.,.
CCCCN(CC)C(=O)c1cc2c(-c3ccc(Cl)cc3)nn(C)c2s1,/,/,.
Cc1ccc(S(=O)(=O)Nc2ccc3c(c2)C(=O)N([C@H](C)CO)C[C@H](C)[C@H](CN(C)Cc2ccc(C(=O)O)cc2)OCCCC[C@@H](C)O3)cc1,/,.,/
O=C(Cn1nc(C(F)(F)F)c2c1CCCC2)N(Cc1ccccc1)Cc1ccccc1,/,/,.
CC(C)NC(=O)Nc1ccc2c(c1)CC(=O)N([C@@H](C)CO)C[C@H](C)[C@H](CN(C)S(=O)(=O)c1cn(C)cn1)O2,/,.,/
C[C@H](CO)N1C[C@H](C)[C@@H](CN(C)S(=O)(=O)c2ccc(F)cc2)Oc2c(NC(=O)Nc3ccc4c(c3)OCO4)cccc2C1=O,.,.,.
Cn1cnc([N+](=O)[O-])c1Sc1ncnc2nc[nH]c12,.,.,88
C[C@@H]1CN([C@@H](C)CO)C(=O)c2cc(NC(=O)C3CC3)ccc2O[C@@H]1CN(C)S(=O)(=O)c1ccc(Cl)cc1,.,.,.

# Bioassay records (PubChem)
